Bioassay records from PubChem.
The list is not random: actives were taken first. Their share in the collection is about 1.9%.
LDHA block: inhibitors of human lactate dehydrogenase A. P00338. purified LDHA, NADH/diaphorase-resazurin fluorescence; hits give low values. activity change, % (values are at about 110 or 230 µM). 0.15% of 480,000 active; in the data active = activity change below about -30%; inconclusive = mostly about -25% to -30%
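LDH5 2 nM; NADH 0.06 mM, pyruvate 0.2 mM; 200 mM Tris pH 7.4, EDTA, Tween-20; 5 min RT. Detection: diaphorase 0.133 mg/mL + resazurin 37 µM, fluorescence ex540/em590 at 0 and 20 min; normalized to enzyme-free and DMSO wells.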
TDP43 rescue: TDP-43 toxicity inhibition in yeast; TDP-43 expressing yeast growth rescue, BacTiter-Glo, 24 h; Potency, µM (highest dose often 46.1 µM), usual class: activators; 1.8% of 410,000 active; AID 652104; also: nearly all actives have a fitted effect of over 50% in size
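Cell-based yeast growth screen: TDP-43 expression induced in galactose, inoculum OD600=0.02 after raffinose pregrowth to mid-log. Read-out BacTiter-Glo luminescence at 24 hr, 30 deg C; inhibition of toxicity seen as signal increase.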
FUS suppressor: FUS proteinopathy suppression in yeast; S. cerevisiae FUS-expressing, growth rescue, OD600, 24 h; Potency, µM (highest dose often 76.6 µM), hits mostly activators; 0.24% of 390,000 active; also: nearly all actives have a fitted effect of over 55% in size
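Toxicity suppression screen in FUS-yeast. Cells induced with 2% galactose, starting OD 0.005, treated 24hr at 30C with compounds at multiple final concentrations; growth by OD600.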
Abeta yeast res: A-beta toxicity reversal in yeast. yeast expressing A-beta42, growth rescue, OD600, 48 h; response scale: 0% DMSO, 100% iron-clioquinol control. Potency, µM (series often up to 46.1 µM), most hits filed as activators. 0.063% of 410,000 active. AID 1347071; also: nearly all actives have a fitted effect of over 55% in size
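Yeast A-beta toxicity model in growth medium with pinned compounds, 48 h at 30 C; growth read as absorbance at 600 nm. Normalized to FeCl3/clioquinol equimolar mix (positive) and DMSO (negative).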
aSyn rescue: alpha-synuclein toxicity inhibition in yeast | 0.14% of 370,000 active | Yeast expressing alpha-synuclein, growth rescue, BacTiter-Glo, 24 h | Potency, µM (series often up to 46.1 µM), most hits filed as activators; also: nearly all actives have a fitted effect of over 65% in size
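Screening used galactose-induced yeast with toxic alpha-synuclein levels, exposed to compound for 24 hr at 30 deg C. Cell growth, read with BacTiter-Glo luminescence, gave the measured signal.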
PTHR1 ag: activates the human parathyroid hormone receptor PTHR1; 0.075% of 410,000 active; HEK293 GP2 PTHR1 cells, GloSensor cAMP luminescence, 1 h; AID 743266; Potency, µM (highest dose often 115 µM), usual class: activators; also: nearly all actives have a fitted effect of over 55% in size
Target sequence (Q03431 whole entry, looked up): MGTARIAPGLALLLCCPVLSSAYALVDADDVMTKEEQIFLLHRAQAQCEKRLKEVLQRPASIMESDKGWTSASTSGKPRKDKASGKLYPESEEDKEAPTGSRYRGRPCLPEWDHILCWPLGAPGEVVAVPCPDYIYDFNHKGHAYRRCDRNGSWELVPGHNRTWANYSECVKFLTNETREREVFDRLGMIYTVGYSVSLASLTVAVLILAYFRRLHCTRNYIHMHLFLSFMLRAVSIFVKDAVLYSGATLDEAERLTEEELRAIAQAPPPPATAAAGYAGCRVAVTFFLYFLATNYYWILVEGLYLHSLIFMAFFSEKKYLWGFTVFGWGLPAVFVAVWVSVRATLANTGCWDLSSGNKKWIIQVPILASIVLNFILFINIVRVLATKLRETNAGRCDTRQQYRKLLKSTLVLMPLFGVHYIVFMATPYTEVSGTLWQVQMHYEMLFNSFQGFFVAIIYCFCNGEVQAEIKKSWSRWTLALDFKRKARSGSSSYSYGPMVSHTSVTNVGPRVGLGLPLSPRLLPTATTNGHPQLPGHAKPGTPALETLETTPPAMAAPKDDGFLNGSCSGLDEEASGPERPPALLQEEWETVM
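HEK-293-derived GP2 cells expressing PTHR1 and a GloSensor cAMP reporter, 3,000/well, plated overnight, given luciferin plus IBMX (each 0.5 mM as added) for 1 h at 37 °C, then compound for 1 h at 37 °C. Luminescence was read after 15 min at room temperature.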
Numbers stand for hits; – = inactive; ? = inconclusive; · = no result given. Unless noted, calls follow the shape of the dose curve; as a rule, active = well fitted curve in the direction sought with a large enough effect; inconclusive = small, poorly fitted or top-dose-only effect, or another doubt; inactive = no such curve, though single readings can be large; an effect the other way counts as inactive or inconclusive.

SMILES | LDHA block | TDP43 rescue | FUS suppressor | Abeta yeast res | aSyn rescue | PTHR1 ag
O=C(CSc1nnnn1-c1ccccc1)Nc1ccccc1C(=O)O | – | · | · | · | · | ·
CCCOC(=O)c1cccc(Nc2nc(C(=O)OCC)nc3ccccc23)c1 | – | 22µM | – | – | · | –
Cc1ccc(-c2cc(C(=O)OC3CCOC3=O)c3ccccc3n2)c(C)c1 (stereo not given) | – | 18µM | – | – | – | –
N#Cc1ccc(NC(=O)c2nc(-c3ccccc3)n(-c3ccccc3)n2)cc1 | – | – | – | – | – | –
Cc1ccc(C(=O)Nc2nnc(NC(=S)Nc3ccccc3)s2)cc1 | – | – | – | – | – | –
O=C(COc1ccc(Br)cc1)N(Cc1nnc(-c2ccccc2Cl)o1)C1CC1 | – | 20µM | ? | – | ? | –
N#Cc1nc(-c2cccs2)oc1N1CCN(c2ccccc2)CC1 | – | – | ? | – | – | –
Cc1cc2ccccc2n1CC(=O)N1CCC(C(=O)O)CC1 | – | · | · | · | · | ·
CCOc1ccc(C(=O)NC(=S)Nc2ccccc2N2CCCCC2)cc1[N+](=O)[O-] | – | – | – | – | – | –
c1ccc(-c2ccc(CNc3nc(-c4ccccn4)nnc3-c3ccccc3)cc2)cc1 | · | · | 20µM | · | · | ·
CCCC1Cc2c(sc(N)c2C#N)CO1 (stereo not given) | – | 13µM | – | – | – | –
CCOc1ccc(Nc2nc(N)nc(CSC(=S)N3CCN(c4ccccc4)CC3)n2)cc1 | – | – | – | – | – | –
COC(=O)C1=C(C)OC(N)=C(C#N)C1c1cccc(C(F)(F)F)c1 (stereo not given) | – | · | · | · | · | ·
COc1ccc(C(O)c2nc(-c3ccc(Cl)cc3)cs2)cc1 (stereo not given) | – | ? | – | ? | 11.2µM | –
COc1ccc(O)c(C2=Nc3ccccc3N=C(c3ccccc3)C2)c1 | – | – | – | – | – | –
COc1cc(S(=O)(=O)NCc2ccccc2)ccc1Br | – | 13µM | · | – | – | –
O=c1oc2ccc(Br)cc2cc1-c1nc2ccccc2o1 | – | – | – | – | – | –
CN(C)C(=O)C1CC1c1ccc(Br)cc1 (stereo not given) | – | · | · | · | · | ·
Cc1nc(NC(=S)Nc2ccccc2)sc1C | – | ? | – | 11µM | – | –
COc1ccc(NC(=O)CN(C)C(=O)c2cn(-c3ccccc3)nc2-c2ccc(F)cc2)cc1 | – | 25µM | ? | – | – | –
Cc1n[nH]c(C)c1S(=O)(=O)Nc1ncn(Cc2c(F)cccc2Cl)n1 | – | · | · | · | · | ·
CCCOc1ccc(CNC(=O)c2ccc3c(c2)N(Cc2ccccc2)CCS3)cc1 | – | – | – | – | · | –
Cc1ccc(N2C(=O)c3ccc(N)cc3C2=O)cc1C | – | 11.2µM | – | – | – | –
COc1cc(F)ccc1-c1csc(C(O)c2ccccc2)n1 (stereo not given) | – | 35.5µM | ? | – | – | –
COc1cccc(C(=O)NC(=S)Nc2ccccc2N2CCOCC2)c1 | – | 12.6µM | · | – | – | –
SMILES | LDHA block | TDP43 rescue | FUS suppressor | Abeta yeast res | aSyn rescue | PTHR1 ag
COc1ccc(Br)c(C(=O)N2CCN(S(=O)(=O)/C=C/c3ccccc3)CC2)c1 | – | 12.6µM | – | – | – | –
O=C(c1cc2occc2n1Cc1ccccc1F)N1CCSCC1 | – | · | · | · | · | ·
Cc1ccc(S(=O)(=O)Nc2ccc(C(=O)N3CCN(c4ccccc4O)CC3)cc2)cc1[N+](=O)[O-] | – | – | 12.6µM | – | – | –
N#Cc1ccc2c(C=O)c[nH]c2c1 | – | · | · | · | · | ·
Brc1ccc(CSc2ccc3nnc(-c4ccccn4)n3n2)cc1 | – | ? | – | – | – | –
CCOc1ccc(OCC(=O)c2c(O)c3ccccc3oc2=O)cc1 | – | – | – | – | – | –
CCc1ccc2oc(C(=O)Nc3ccc(S(=O)(=O)Nc4onc(C)c4C)cc3)cc(=O)c2c1 | – | · | · | · | · | ·
CCN1CCN(C(=O)/C=C/c2c(F)cccc2Cl)CC1 | – | – | · | – | – | –
CCCC1Cc2c(sc3nc(SC)nc(N)c23)CO1 (stereo not given) | – | – | – | – | – | ?
O=C(Cc1cn(Cc2cccc(Cl)c2)c2ccccc12)N1CCCC1 | – | ? | – | – | – | –
COc1ccccc1-c1cc(C(F)(F)F)nc(N2CCN(c3ccccc3)CC2)n1 | – | – | – | – | – | –
Cc1ccc(Sc2c(C)nn(-c3ccccc3)c2OC(=O)C(C)(C)C)cc1 | – | 14µM | – | – | · | –
Cc1cccc(N2CCN(c3ncnc4c3nc3n4CCCCC3)CC2)c1C | – | 22µM | – | – | · | –
Fc1ccc(CNCCN2CCCC2)cc1F | – | · | · | · | · | ·
CCc1nc2ccc(C(=O)N3CCN(c4ccccc4)CC3)cc2nc1CC | – | ? | ? | – | – | –
CC[C@H](C)[C@@H]1NC(=O)[C@H]([C@@H](C)CC)NC(=O)[C@@H](CC(C)C)NC(=O)[C@H](Cc2ccccc2)NC(=O)[C@H](Cc2ccccc2)NC(=O)[C@@H]2CCCN2C(=O)[C@@H]2CCCN2C(=O)[C@H](C(C)C)NC(=O)[C@H](CC(C)C)NC1=O | – | – | 18µM | – | – | –
Clc1cccc(CSc2nnc(-c3ccccn3)n2Cc2ccco2)c1 | – | 20µM | ? | – | – | –
CNC(=O)C(=O)Nc1ccc2c(c1)N(S(=O)(=O)c1cccs1)CCC2 | – | 15.8µM | – | – | – | –
O=C(CCc1ccccc1)Nc1ccc(-c2nc(-c3ccccc3)co2)cc1 | – | · | · | · | · | ·
CCOc1ccc(-n2ccn3c(SCC(=O)c4ccc(OC)c(OC)c4)nnc3c2=O)cc1 | – | · | · | · | · | ·
O=C(/C=C/c1c(F)cccc1Cl)N1CCc2ccccc2C1 | – | 7.94µM | – | – | ? | –
O=C(NC(=S)Nc1ccc(N2CCOCC2)c(Cl)c1)c1cncc(Br)c1 | – | 20µM | – | – | – | –
O=C1c2ccccc2C(=O)N1CCSc1n[nH]c(=S)s1 | – | 20µM | · | – | – | –
COC(=O)C1C2CCC(C2)C1C(=O)OCC(=O)c1ccc(-c2ccccc2)cc1 (stereo not given) | – | · | · | · | · | ·
Nc1c(N)c2ccccc2oc1=O | – | – | – | – | – | –
SMILES | LDHA block | TDP43 rescue | FUS suppressor | Abeta yeast res | aSyn rescue | PTHR1 ag
c1csc(-c2nc(-c3ccc4c(c3)OCCCO4)cs2)c1 | – | · | · | · | · | ·
CN(C(=S)Oc1ccc(C(=O)Nc2ccccc2)cc1)c1ccccc1 | – | 12.6µM | · | – | – | –
COc1ccccc1N1CCN(C(=O)COc2ccc(C)cc2Br)CC1 | – | ? | – | – | – | –
CC(=O)OCC(=O)Nc1ccc(N=Nc2ccccc2)cc1 | – | 11µM | – | – | – | –
O=C1C=C(c2cccc(CO)c2)C[C@@H](c2ccc3c(c2)OCO3)C1 | – | 20µM | – | – | – | –
Cc1cccn2c(=O)c(/C=C(\C#N)C(N)=O)c(N3CCN(c4cccc(Cl)c4)CC3)nc12 | – | 25.1µM | ? | – | – | –
COc1ccc(C(O)c2nc(-c3ccccc3)cs2)cc1 (stereo not given) | – | 35.5µM | – | ? | – | –
